Shown are actives, neighbours in structure and some others; about 21% of the full set was active somewhere.
Shiga toxin inh = Shiga toxin inhibition | Vero cells, Shiga toxin protein synthesis inhibition reporter | 9.2% of 290,000 active | inhibition, % at 38.7 µM; in the data active = inhibition mostly above about 28%, no sharp cut-off; inactive = mostly below about 43%; also: 0% is about no effect
Pf growth 96h = inhibits malaria parasite growth, 96 h. AID 504834. 6.9% of 320,000 active. P. falciparum luciferase reporter growth, 96 h. Potency, µM (top dose mostly 28.7 µM), without a hit: top-dose activity change, negative = inhibition, actives largely listed as inhibitors; also: potency is read from the fitted curve at half-maximal effect; % is scaled to controls: 0 for no effect and ±100 for the full control effect
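Cell-based qHTS: luciferase-tagged P. falciparum in erythrocytes (2% hematocrit, 0.05% parasitemia final) incubated with compounds for 96 hours, 37 C, 5% CO2; luciferase detection reagent then added and luminescence measured.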
Cycloheximide cs = affects cycloheximide protein synthesis inhibition readout, counter-screen; cell reporter, cycloheximide protein synthesis inhibition counterscreen; max response, %; 12% of 300,000 active; in the data active = max response mostly above about 13%, no sharp cut-off; inactive = mostly below about 14%; also: read at 38.3 µM for the half of the compounds with a filed dose; 0% is about no effect
Pf growth 48h = inhibits P. falciparum growth in the first generation, 48 h | 5.9% of 310,000 active | Potency, µM (series often up to 28.7 µM), for inactives: at the top dose activity change, negative = inhibition, usual class: inhibitors | P. falciparum luciferase growth in erythrocytes, 48 h; also: potency is read from the fitted curve at half-maximal effect; % is scaled to controls: 0 for no effect and ±100 for the full control effect
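Cell-based growth assay: transgenic P. falciparum expressing firefly luciferase, cultured in red cells within RPMI 1640 containing 0.5% w/v Albumax, 24 mM bicarbonate and gentamycin. A drop in luciferase activity indicates inhibition.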
The depositor's hits bear a star; [ ] = another dose, or the depositor's remark. Unless noted, calls follow the shape of the dose curve; as a rule, active = well fitted inhibition curve with a large enough effect; inconclusive = small, poorly fitted or top-dose-only effect, or another doubt; inactive = no such curve, though single readings can be large or run the other way.

O=C(Nc1cccc2cccnc12)OC(Cl)(Cl)Cl was read as Shiga toxin inh 25 and Cycloheximide cs 22*.
`CCc1ccc(-c2nc(CN3CCC(C(=O)N4CCN(c5ccccn5)CC4)CC3)c(C)o2)cc1` gave Shiga toxin inh 8, Pf growth 96h 39%, Cycloheximide cs -6 and Pf growth 48h -43%.
Cc1nn(CC(=O)N2CCCc3ccccc32)c(C)c1[N+](=O)[O-] was read as Shiga toxin inh 31, Pf growth 96h inconclusive, Cycloheximide cs 28* and Pf growth 48h 30%.
Screening CC1CCCN(S(=O)(=O)CCNC(=O)c2ccccc2)C1 (configuration not stated) returned Pf growth 96h 34% and Pf growth 48h 20%.
Screening COc1ccc(C2(CNC(=O)c3ccc(OCC(C)C)cc3)CCOCC2)cc1 returned Shiga toxin inh -30, Pf growth 96h inconclusive, Cycloheximide cs -2 and Pf growth 48h inconclusive.
For CC(C)c1cc(C(C)C)c(S(=O)(=O)Nc2cccc3cccnc23)c(C(C)C)c1 the results were Shiga toxin inh 2 and Cycloheximide cs 4.
`COc1ccccc1C(=O)N/N=C(\C)CC(=O)Nc1ccccc1NC(C)=O` gave Pf growth 96h 25%, Cycloheximide cs 19* and Pf growth 48h 4%.
`COc1cccc(NC(=O)C(C)N2C(=O)c3ccccc3C2=O)c1` (configuration not stated) gave Shiga toxin inh 10, Pf growth 96h inconclusive, Cycloheximide cs 1 and Pf growth 48h 11%.
Screening COc1ccc2nc(NC(=O)CN3CCN(C)CC3)sc2c1 returned Shiga toxin inh 152*, Pf growth 96h 102%, Cycloheximide cs 46* and Pf growth 48h 104%.
C[N+]12CCCCC1C(COC(=O)c1ccc3c(c1)OCO3)CCC2 (configuration not stated) was read as Shiga toxin inh 5, Cycloheximide cs -2 and Pf growth 48h 9.3µM*.
`Cc1ccccc1Nc1cc(C)c2c(O)cccc2n1` gave Shiga toxin inh 13, Pf growth 96h 14%, Cycloheximide cs 23* and Pf growth 48h inconclusive.
Screening CNC(=O)ON(C(=O)NC)C1N(C)C(=S)SC1(C)C (configuration not stated) returned Shiga toxin inh 22, Cycloheximide cs 13* and Pf growth 48h 6%.
Screening COc1cccc(C(=O)c2cn(CC(=O)NCc3ccco3)c3nc(C)ccc3c2=O)c1 returned Shiga toxin inh -11, Pf growth 96h 4.1µM*, Cycloheximide cs -2 and Pf growth 48h -18%.
`CC(C)CC(=O)Nc1cccc(-c2cn3ccsc3n2)c1` gave Shiga toxin inh 36*, Pf growth 96h 2%, Cycloheximide cs 32* and Pf growth 48h 83%.
Screening COCC(C)n1c(C)cc(C(=O)COC(=O)CCc2nc3ccccc3c(=O)[nH]2)c1C (configuration not stated) returned Shiga toxin inh -5, Pf growth 96h -19%, Cycloheximide cs 0 and Pf growth 48h -16%.
Screening CN1CCN(Cc2ccc(-c3ccc(Cl)cc3)o2)CC1 returned Shiga toxin inh 67, Cycloheximide cs 26* and Pf growth 48h -2%.
Cc1cc(C)c(C(=O)/C=C/C=C/c2ccccc2)c(=O)[nH]1 was read as Shiga toxin inh 52*, Pf growth 96h 43%, Cycloheximide cs 25* and Pf growth 48h 45%.
`CC1CCC(NC(=O)CCC(=O)N2CC(C)Oc3ccccc32)CC1` (configuration not stated) gave Shiga toxin inh 21, Pf growth 96h inconclusive, Cycloheximide cs 15* and Pf growth 48h 75%.
O=C(NCCc1nc2ccccc2[nH]1)c1ccc(F)cc1 was read as Shiga toxin inh 1, Cycloheximide cs 11 and Pf growth 48h 11%.
O=C1NC(=O)/C(=C\c2ccc(OCc3cnc(Cl)s3)cc2)S1 was read as Shiga toxin inh -4, Pf growth 96h 20%, Cycloheximide cs -3 and Pf growth 48h 52%.
For O=C(NC(=S)N1CCN(c2ccccn2)CC1)c1ccco1 the results were Shiga toxin inh 36, Pf growth 96h -28%, Cycloheximide cs 18* and Pf growth 48h 22%.
For Cc1cccc(-n2ncc3c(NCCCN4CCCC4=O)ncnc32)c1 the results were Shiga toxin inh 77*, Pf growth 96h 8%, Cycloheximide cs 58* and Pf growth 48h 104%.
COc1ccc(Nc2nnc(Cc3ccncc3)c3ccccc23)c(OC)c1 was read as Shiga toxin inh 13, Pf growth 96h 20%, Cycloheximide cs 10 and Pf growth 48h -58%.
CSc1snc(SCC(N)=O)c1C#N was read as Shiga toxin inh -29, Pf growth 96h -22%, Cycloheximide cs -3 and Pf growth 48h 9%.
For COc1ccc(C)cc1NC(=O)COC(=O)c1c(C)nn(-c2ccccc2)c1C the results were Pf growth 96h -27% and Pf growth 48h inconclusive.
Screening Cc1c(Cl)ccc2c(C(=O)Nc3cc(C(C)(C)C)on3)cc(-c3ccccn3)nc12 returned Shiga toxin inh -7, Pf growth 96h 2.1µM*, Cycloheximide cs 6 and Pf growth 48h 0%.
Screening CCCc1cc(=O)[nH]c(SCC(=O)Nc2ccc([N+](=O)[O-])cc2C#N)n1 returned Shiga toxin inh -13, Pf growth 96h 21%, Cycloheximide cs 1 and Pf growth 48h inconclusive.
Screening Cn1c(O)c(/C=N/NC(=O)c2cc3ccccc3cc2O)c2ccccc21 returned Shiga toxin inh 80*, Pf growth 96h inconclusive, Cycloheximide cs 21 and Pf growth 48h inconclusive.
N#CC/C(N)=N/Nc1nc2ccccc2nc1Cc1ccccc1 was read as Shiga toxin inh -12, Pf growth 96h inconclusive, Cycloheximide cs -8 and Pf growth 48h 4.7µM*.
For O=C(Cn1cc2c(n1)CCCCC2)Nc1ccccc1Cl the results were Shiga toxin inh 21, Pf growth 96h inconclusive, Cycloheximide cs 12* and Pf growth 48h inconclusive.
CCCCN(C(=O)/C=C/c1ccc(OC)cc1)C1CCS(=O)(=O)C1 (configuration not stated) was read as Pf growth 96h inconclusive and Pf growth 48h -14%.
Cc1ccc(CNC(=O)c2ccc(NC(=O)C3=CSCCO3)cc2)cc1 was read as Shiga toxin inh 28*, Pf growth 96h -16%, Cycloheximide cs 15 and Pf growth 48h 14%.
CCn1cc(C(=O)N2CCCc3ccccc32)c2cc(OC)c(OC)cc2c1=O was read as Shiga toxin inh 0, Cycloheximide cs 6 and Pf growth 48h 15µM*.
Cc1ccccc1N1C(N)=NC(N)=NC1(C)C was read as Shiga toxin inh 11, Pf growth 96h inconclusive, Cycloheximide cs -2 and Pf growth 48h inconclusive.
Cc1ccc(NC(=O)CS(=O)CC(=O)Nc2cnc3ccccc3c2)cc1Cl (configuration not stated) was read as Shiga toxin inh -3, Pf growth 96h 16%, Cycloheximide cs -4 and Pf growth 48h -5%.

Compound activity (PubChem BioAssay)
